Measurements published in PubChem BioAssay.
Calls of active or inactive are those of the source. Unless noted, no rule for the calls is given here.

How the values were obtained:
[1] = HepG2 liver cancer cell viability effects, profiling panel, resazurin fluorescence, 24 h, PK04 Diversity Set (AID 1172); conditions: higher = more signal
[2] = basal S. cerevisiae growth modulation, no modifier, primary screen, OD600, strain BY4716, 24 h, basal condition (AID 1173); conditions: OD600, 24 h, higher = more signal, called active from +8 up or from −8 down
[3] = MM1S myeloma cell viability, profiling panel, resazurin fluorescence, basal, 24 h, PK04 Diversity Set (AID 1174); conditions: higher = more signal, called active from +8 up or from −8 down;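 also: MM1S multiple myeloma cell line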
[4] = biological target: Dihydroorotate dehydrogenase (quinone), mitochondrial (Plasmodium falciparum (isolate 3D7)) (UniProt Q08210); assay: PfDHODH enzyme inhibitors, primary screen, biochemical, C-terminal His tag, absorbance 600 nm (AID 1175); conditions: DCIP absorbance 600 nm, higher = more signal, called active from +8 up or from −8 down;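 also: recombinant parasite enzyme with a five histidine tag at its C terminus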
Dihydroorotate dehydrogenase (quinone), mitochondrial (Plasmodium falciparum (isolate 3D7)), sequence (Q08210 whole entry, looked up): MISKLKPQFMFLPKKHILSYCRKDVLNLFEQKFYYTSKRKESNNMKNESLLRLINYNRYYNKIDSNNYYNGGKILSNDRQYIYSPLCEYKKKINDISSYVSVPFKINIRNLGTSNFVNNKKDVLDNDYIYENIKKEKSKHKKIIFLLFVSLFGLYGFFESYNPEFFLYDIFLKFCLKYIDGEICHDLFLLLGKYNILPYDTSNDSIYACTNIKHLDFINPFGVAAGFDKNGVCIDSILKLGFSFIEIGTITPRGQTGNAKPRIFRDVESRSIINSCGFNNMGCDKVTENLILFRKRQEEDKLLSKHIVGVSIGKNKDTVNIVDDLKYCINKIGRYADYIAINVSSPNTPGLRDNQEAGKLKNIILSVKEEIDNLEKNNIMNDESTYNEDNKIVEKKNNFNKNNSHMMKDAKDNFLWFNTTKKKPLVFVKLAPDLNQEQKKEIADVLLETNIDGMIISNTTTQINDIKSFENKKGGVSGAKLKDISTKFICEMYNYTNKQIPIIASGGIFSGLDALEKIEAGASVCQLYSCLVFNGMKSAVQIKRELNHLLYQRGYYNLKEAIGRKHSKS

[5] = P. aeruginosa biofilm formation inhibitors, primary screen, strain PAO1, LB-PBS medium, absorbance 600 nm (AID 1176); conditions: P. aeruginosa PAO1 growth/biofilm, A600, 12 h; higher = more signal
[6] = S. cerevisiae RM11-1a growth modifiers, primary screen, strain RM11-1a, OD600, basal, 24 h (AID 1177); conditions: OD600, 24 h, higher = more signal, called active from +8 up or from −8 down;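 also: cultures grown under basal conditions with no added stressor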
[7] = E. coli acrAB mutant growth effects, primary screen, E. coli filamentation inducers, strain DRC39, OD650, 24 h (AID 1178); conditions: higher = more signal, called active from +8 up or from −8 down;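 also: growth measured as culture turbidity by optical density at 650 nm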
[8] = E. coli acrAB mutant growth effects, primary screen, E. coli filamentation inducers, strain DRC39, OD650, 48 h (AID 1179);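 also: screen aims at cell division blockers that make cells filament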; conditions: E. coli DRC39 delta-acrAB growth, higher = more signal, called active from +8 up or from −8 down
[9] = RPMI8226 myeloma cell viability, profiling panel, resazurin fluorescence, basal, 24 h, PK04 Diversity Set (AID 1180); conditions: higher = more signal;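 also: RPMI8826 multiple myeloma cell line at 5000 cells per well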
[10] = biological target: E3 ubiquitin-protein ligase XIAP (Homo sapiens) (UniProt P98170); assay: XIAP binders, primary screen, biophysical, small-molecule microarray, fluorescence 635 nm (AID 1181); conditions: small-molecule microarray binding, higher = more signal;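 also: score merges 667 nm emission and signal to noise over triplicate slides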
E3 ubiquitin-protein ligase XIAP (Homo sapiens), sequence (P98170 whole entry, looked up): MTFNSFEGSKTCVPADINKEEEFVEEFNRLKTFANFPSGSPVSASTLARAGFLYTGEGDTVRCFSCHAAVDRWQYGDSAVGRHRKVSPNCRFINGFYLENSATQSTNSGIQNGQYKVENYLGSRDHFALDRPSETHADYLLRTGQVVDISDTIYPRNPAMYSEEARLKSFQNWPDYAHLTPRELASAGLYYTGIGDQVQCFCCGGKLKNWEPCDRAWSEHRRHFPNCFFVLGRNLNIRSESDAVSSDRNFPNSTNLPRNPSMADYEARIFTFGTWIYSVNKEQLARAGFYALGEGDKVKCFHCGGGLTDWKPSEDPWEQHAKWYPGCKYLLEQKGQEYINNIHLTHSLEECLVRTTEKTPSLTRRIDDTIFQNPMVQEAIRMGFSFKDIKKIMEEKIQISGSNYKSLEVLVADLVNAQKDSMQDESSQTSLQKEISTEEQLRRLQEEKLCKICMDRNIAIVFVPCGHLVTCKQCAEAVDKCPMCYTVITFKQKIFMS

[11] = system: XIP peptide (Xip251-270) binding; assay: small-molecule binders of XIP peptide, primary screen, biochemical, small-molecule microarray, fluorescence 635/667 nm, 0.1 µg/mL protein (AID 1182); conditions: fluorescent protein binding, 635 nm, higher = more signal, called active from +8 up or from −8 down
[12] = system: XIP peptide (Xip251-270); assay: small-molecule binders of XIP peptide, primary screen, biochemical, small-molecule microarray, fluorescence 635/667 nm, 0.5 µg/mL protein (AID 1183); conditions: small-molecule microarray binding, fluorescence 635 nm; higher = more signal
[13] = Plasmodium falciparum growth inhibition, primary screen, strain 3D7, DAPI fluorescence, 100 nL (AID 1184);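 also: parasites grown inside human red blood cells in medium with human serum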; conditions: P. falciparum 3D7 growth, 3 d, higher = more signal
[14] = biological target: Homeobox protein Hox-A13 (Mus musculus) (UniProt Q62424); assay: inhibitors of HoxA13-DNA binding, primary screen, biochemical, fluorescence polarization, labeled oligonucleotide (AID 1185); conditions: 15 min, higher = more signal, called active from +8 up or from −8 down
Homeobox protein Hox-A13 (Mus musculus), sequence (Q62424 whole entry, looked up): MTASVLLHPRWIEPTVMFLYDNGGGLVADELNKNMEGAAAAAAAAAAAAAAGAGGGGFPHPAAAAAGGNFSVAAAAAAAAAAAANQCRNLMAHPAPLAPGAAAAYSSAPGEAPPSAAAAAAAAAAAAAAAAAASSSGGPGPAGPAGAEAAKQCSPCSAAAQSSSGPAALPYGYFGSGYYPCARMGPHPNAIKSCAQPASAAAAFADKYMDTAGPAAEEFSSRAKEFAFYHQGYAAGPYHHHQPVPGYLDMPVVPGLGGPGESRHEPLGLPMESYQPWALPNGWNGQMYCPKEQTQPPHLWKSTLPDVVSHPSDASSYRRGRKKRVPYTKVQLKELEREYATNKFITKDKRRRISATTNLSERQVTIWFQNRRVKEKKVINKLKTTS

[15] = inhibitors of hydroxyurea-induced Chk1 phosphorylation, primary screen, imaging, HeLa, phospho-Chk1 antibody, percent positive cells (AID 1186); conditions: hydroxyurea-induced phospho-Chk1 immunofluorescence imaging, higher = more signal
[16] = inhibitors of hydroxyurea-induced Chk1 phosphorylation, primary screen, imaging, HeLa, phospho-Chk1 nuclear intensity (AID 1187); conditions: hydroxyurea-induced phospho-Chk1 immunofluorescence imaging, higher = more signal

Structure (SMILES)	z-score [1]	z-score [2]	z-score [3]	composite z-score [4]	z-score [5]	z-score [6]	z-score [7]	z-score [8]	z-score [9]	composite z-score [10]	composite z-score [11]	composite z-score [12]	z-score [13]	z-score [14]	z-score [15]	z-score [16]
COc1ccc([Si](C)(C)[C@H]2[C@H](CC(=O)N3Cc4ccccc4C[C@H]3CO)O[C@@]3(C(=O)N(Cc4ccc(N5CCOC5=O)cc4)c4ccccc43)[C@@H]2C)cc1	-0.418	-0.895 (inactive)	-3.41 (inactive)	-1.03 (inactive)	0.732 (inactive)	0.543 (inactive)	0.166 (inactive)	-0.207 (inactive)	-2.27	-0.105	1.61 (inactive)	0.742	-0.847	-3.92 (inactive)	-0.719 (inactive)	-0.869 (inactive)
C=CCN1Cc2ccccc2[C@@H]2OC(c3ccc(OCCCO)cc3)=N[C@]2(CC=C)C1=O	0.151	-1.94 (inactive)	0.0504 (inactive)	-0.0817 (inactive)	0.314 (inactive)	-0.0316 (inactive)	0.997 (inactive)	0.64 (inactive)	-0.747	0.247	0.887 (inactive)	0.794	-2.08	-1.62 (inactive)	-0.675 (inactive)	-1.39 (inactive)
O=C1N(Cc2ccccc2)c2ccccc2C[C@]12N=C(c1ccc(OCCCO)cc1)O[C@@H]2c1ccccc1	-0.658	0.0989 (inactive)	-2.55 (inactive)	0.581 (inactive)	1.58 (inactive)	1.29 (inactive)	0.223 (inactive)	-0.2 (inactive)	-2.6	-0.135	-0.12 (inactive)	0.59	-2.37	-3.59 (inactive)	-0.0747 (inactive)	-0.154 (inactive)
COCCOC(=O)N1C(=O)[C@@]2(c3cc(C#CC4=CCCCC4)ccc31)[C@H](C(=O)Nc1nc3ccccc3s1)[C@H]1C(=O)O[C@H](c3ccccc3)[C@H](c3ccccc3)N1[C@@H]2c1ccc(O)cc1	-0.263	-0.344 (inactive)	-0.679 (inactive)	0.347 (inactive)	0.766 (inactive)	-0.145 (inactive)	-0.469 (inactive)	-0.765 (inactive)	-0.527	-0.138	-0.0082 (inactive)	0.751	-0.259	-0.148 (inactive)	-0.0232 (inactive)	-0.0288 (inactive)
CC(=O)N1CC2(CC2)CC1c1ccccc1 (stereo not given)	-0.603	1.12 (inactive)	-1.89 (inactive)	-0.448 (inactive)	0.535 (inactive)	0.0303 (inactive)	-0.88 (inactive)	-0.206 (inactive)	-1.36	0.0116	0.485 (inactive)	0.915	-0.0608	-1.06 (inactive)	0.465 (inactive)	0.444 (inactive)
CC[C@@H]1C=C(C(=O)O)[C@H](c2ccc(C#N)cc2)N1S(=O)(=O)c1ccc(C)cc1	-0.835	0.965 (inactive)	-0.933 (inactive)	-1.93 (inactive)	-0.0601 (inactive)	-0.242 (inactive)	-0.266 (inactive)	-0.0211 (inactive)	-1.21	0.0153	0.377 (inactive)	-0.172	1.91	-4.62 (inactive)	0.208 (inactive)	-0.0106 (inactive)
[N-]=[N+]=Nc1ccccc1C[C@@]1(C(N)=O)N=C(c2ccc(OCCCO)cc2)O[C@@H]1c1ccccc1N=[N+]=[N-]	0.212	-3.3 (inactive)	-0.902 (inactive)	-0.652 (inactive)	0.0405 (inactive)	-0.739 (inactive)	0.891 (inactive)	-0.174 (inactive)	-0.76	-0.112	1.28 (inactive)	0.763	-2.67	-5.05 (inactive)	-0.0618 (inactive)	0.233 (inactive)
CCCNC(=O)[C@@]1(Sc2ccc(C)cc2)CC(=O)N(C2Cc3ccccc3C2)[C@@H]1c1ccc(CO)cc1I	-0.463	-2.31 (inactive)	-1.67 (inactive)	-0.141 (inactive)	0.518 (inactive)	-0.564 (inactive)	0.599 (inactive)	-0.0019 (inactive)	-1.55	-0.0286	0.0241 (inactive)	0.733	0.441	-2.68 (inactive)	0.34 (inactive)	0.78 (inactive)
CCCC=C(CCC)[C@@H](NP(=O)(c1ccccc1)c1ccccc1)c1ccc(-c2ccccc2)cc1	0.127	2.21 (inactive)	-1.16 (inactive)	0.23 (inactive)	-0.511 (inactive)	1.42 (inactive)	-0.492 (inactive)	0.477 (inactive)	-1.72	0.144	0.356 (inactive)	0.42	0.0851	-1.13 (inactive)	0.175 (inactive)	-0.0233 (inactive)
COc1cc2c(cc1O)C(c1ccc(CN3CCCC3)cc1)N(Cc1cc3c(cc1Br)OCO3)CC2 (stereo not given)	0.686	-0.714 (inactive)	-1.44 (inactive)	-0.296 (inactive)	-0.0218 (inactive)	-0.365 (inactive)	-1.36 (inactive)	-1.01 (inactive)	0.174	-0.123	0.0473 (inactive)	0.723	-2.36	-1.73 (inactive)	0.055 (inactive)	0.174 (inactive)
